The values that follow come from PMC11062922 (Nature Chemical Biology, 2023).

Molecules are shown by their SMILES. Read-outs that look alike come from different tables or passages of the source.

Parameters in all cases: species or system human, MV4-11 + K-562 + COLO205 + SK-N-BE2 + OVCAR-8
One assay deals with PIK3C3. The following applies: read-out: apparent Kd; compound concentrations:100 nM and 1000 nM (sheet 'Samples'); n = 1.
The next assay concerns BUB1. The following applies: read-out: apparent Kd; compound concentrations: 100 nM and 1000 nM (sheet 'Samples'), CATDS: 0.17934012366879401; n = 1.
A further assay relates to CIT. The note with it: read-out: apparent Kd; compound concentrations: 100 nM and 1000 nM (sheet 'Samples'), CATDS: 0.144210490801775; n = 1.
The subject of the next assay is CSNK1D. The note with it: read-out: apparent Kd; compound concentrations: 100 nM and 1000 nM (sheet 'Samples'), CATDS: 0.10890792541592099; n = 1.
The next assay relates to GAK. The note with it: read-out: apparent Kd; compound concentrations: 100 nM and 1000 nM (sheet 'Samples'), CATDS: 0.122345585139645; n = 1.
In a further assay the test system is MAPK10. The following applies: read-out: apparent Kd; compound concentrations: 100 nM and 1000 nM (sheet 'Samples'), CATDS: 0.135593379838652; n = 1.
In the next assay the test system is MAPK14. The note with it: read-out: apparent Kd; compound concentrations: 100 nM and 1000 nM (sheet 'Samples'), CATDS: 0.115463865520786; n = 1.
Another assay deals with MAPK9. The following applies: read-out: apparent Kd; compound concentrations: 100 nM and 1000 nM (sheet 'Samples'), CATDS: 0.122740421728674; n = 1.
For the next assay, the system named is MAPKAPK2. The note with it: read-out: apparent Kd; compound concentrations: 100 nM and 1000 nM (sheet 'Samples'), CATDS: 0.10049167184689101; n = 1.
The test system of another assay is AURKB. The following applies: read-out: apparent Kd, compound concentrations: 100 nM and 1000 nM (sheet 'Samples'), n = 1.
For the next assay, the system named is PIK3CD. The following applies: read-out: apparent Kd, compound concentrations: 100 nM and 1000 nM (sheet 'Samples'), n = 1.
The subject of another assay is AURKA. The following applies: read-out: apparent Kd; compound concentrations: 100 nM and 1000 nM (sheet 'Samples'), CATDS: 7.2956934491261893E-2; n = 1.
In another assay the test system is EPHB6. The note with it: read-out: apparent Kd; compound concentrations: 100 nM and 1000 nM (sheet 'Samples'), CATDS: 7.4696774901665194E-2; n = 1.
The test system of the next assay is FER. The note with it: read-out: apparent Kd; compound concentrations: 100 nM and 1000 nM (sheet 'Samples'), CATDS: 5.6438447882713398E-2; n = 1.
The next assay concerns FES. The note with it: read-out: apparent Kd; compound concentrations: 100 nM and 1000 nM (sheet 'Samples'), CATDS: 5.2113476135959902E-2; n = 1.
In another assay the test system is FLT3. The note with it: read-out: apparent Kd, compound concentrations: 100 nM and 1000 nM (sheet 'Samples'), n = 1.
A further assay concerns FLT4. The note with it: read-out: apparent Kd; compound concentrations: 100 nM and 1000 nM (sheet 'Samples'), CATDS: 0.232544079130999; n = 1.
Another assay has as its system IRAK3. The following applies: read-out: apparent Kd; compound concentrations: 100 nM and 1000 nM (sheet 'Samples'), CATDS: 5.7923631136655801E-2; n = 1.
For another assay, the system named is MET. The note with it: read-out: apparent Kd; compound concentrations: 100 nM and 1000 nM (sheet 'Samples'), CATDS: 6.0904662121703403E-2; n = 1.
The test system of a further assay is MST1R. The note with it: read-out: apparent Kd; compound concentrations: 100 nM and 1000 nM (sheet 'Samples'), CATDS: 5.5385881905980802E-2; n = 1.
Another assay concerns PDGFRB. The following applies: read-out: apparent Kd; compound concentrations: 100 nM and 1000 nM (sheet 'Samples'), CATDS: 5.6967263110053901E-2; n = 1.
A further assay deals with PLK4. The note with it: read-out: apparent Kd; compound concentrations: 100 nM and 1000 nM (sheet 'Samples'), CATDS: 9.5800604648041798E-2; n = 1.
The subject of a further assay is TNK1. The following applies: read-out: apparent Kd; compound concentrations: 100 nM and 1000 nM (sheet 'Samples'), CATDS: 0.119940011708452; n = 1.
The test system of a further assay is RPS6KA4. The note with it: read-out: apparent Kd; compound concentrations: 100 nM and 1000 nM (sheet 'Samples'), CATDS: 0.19604885233209601; n = 1.
The test system of another assay is EIF2AK1. The note with it: read-out: apparent Kd; compound concentrations: 100 nM and 1000 nM (sheet 'Samples'), CATDS: 0.26763431459408499; n = 1.
A further assay deals with STK3. The following applies: read-out: apparent Kd; compound concentrations: 100 nM and 1000 nM (sheet 'Samples'), CATDS: 0.22390025297111801; n = 1.
The test system of the next assay is STK4. The note with it: read-out: apparent Kd; compound concentrations: 100 nM and 1000 nM (sheet 'Samples'), CATDS: 0.27956924002989397; n = 1.

`Cc1cn2c(=O)cc(N3CCOCC3)nc2n1Cc1cccc(Cl)c1Cl` [GSK2334006A]: in the assay on PIK3C3, the potency estimated from few doses was 61.5 nM.
In the case of `Fc1ccc(-c2nn3c(OCC(F)(F)F)cccc3c2-c2ccncc2)cc1` [GW514784X], the potency estimated from few doses in the assay with BUB1 is 448 nM; in the assay with CIT, 646 nM; with CSNK1D, 1160 nM; in the assay on GAK it was 890 nM; in the assay on MAPK10 it was 725 nM; in the assay on MAPK14, 1010 nM. Further, the potency estimated from few doses was 884 nM with MAPK9 and 1420 nM in the assay with MAPKAPK2.
Consider `COc1ccc(Nc2nccc(N3CCC(NC(=O)c4cccc(C#N)c4)C3)n2)cc1` (centres unmarked) [GSK1379730A], for which the potency estimated from few doses with AURKB (CATDS: 0.359402067500939) is 1450 nM; in the assay with PIK3CD (CATDS: 0.82128719253375804), 177 nM.
In the case of `CN(c1ccc(NC(=O)Nc2c(Cl)cccc2Cl)cc1)c1ccnc(Nc2cccc(CS(C)(=O)=O)c2)n1` [GW809897X], the potency estimated from few doses in the assay on AURKA was 449 nM; in the assay with AURKB (CATDS: 8.8518013228777503E-2), 271 nM; in the assay with EPHB6, 421 nM; with FER it was 1010 nM; with FES, 1400 nM; in the assay with FLT3 (CATDS: 0.75020516601315201), 3.04 nM. Besides, the potency estimated from few doses is 31.6 nM in the assay with FLT4; 921 nM with IRAK3; 774 nM in the assay with MET; 1090 nM in the assay on MST1R; 979 nM in the assay on PDGFRB; 224 nM with PLK4. For the same compound, in the assay with TNK1, the potency estimated from few doses is 134 nM.
Consider `O=C1Nc2ccccc2/C1=C1\CCc2cc(O)ccc21` [GR105659X], for which the potency estimated from few doses with AURKB (CATDS: 0.205313587385097) was 856 nM; in the assay on FLT3 (CATDS: 0.27070299273409698) it was 446 nM; in the assay on PIK3CD (CATDS: 0.42834866623309398) it was 199 nM; with RPS6KA4, 977 nM.
For `COc1cccc(CC(=O)N2CCc3cc(-c4cn(C)c5ncnc(N)c45)ccc32)c1` [GSK2608899A], the potency estimated from few doses is 1340 nM with AURKB (CATDS: 0.23694703885971399), 1050 nM in the assay with EIF2AK1, 1510 nM in the assay with STK3 and 966 nM with STK4.
